# Reference: PubChem BioAssay (NCI)
# This is part of a sample that, as a whole, favours compounds with a hit. Of some 83,000 tested, about 20% had one in any assay.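 Negative percent growth values reflect cell death: -40 means 40% of the cells present at the start died, and -100 means all died.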 Unmarked numbers belong to inactive results. Activity calls are given as the source filed them. Rule for the calls: active = growth percent below 10; inactive = the rest.
# Test system: HL-60(TB) leukemia
# Experiment: NCI-60 one-dose screen, 48 h (100 = growth as untreated, 0 = no growth, -100 = all killed)
# Settings: 10 µM unless noted
row,Compound,growth
1,Cc1nc(NN)c([N+](=O)[O-])c(NN)n1,68.1%
2,O=C(O)CCCCCCCCCCN1C(=O)/C(=C2/C(=O)N(CC(=O)O)c3ccc(Br)cc32)SC1=S,9.25% (active)
3,O=C(CCc1nnc2sc(-c3cc(O)c(O)c(O)c3)nn12)c1nc2ccccc2[nH]1,100%
4,O=S1(=O)c2ccccc2Oc2ccccc21,89.5%
5,Cc1ccc2c(c1)CC(O)CC1C(=O)N(CCO)CC(=O)N21 (configuration not stated),96.9%
6,Cc1ccc2nc(-c3ccc(OCC(=O)N=Nc4c(O)[nH]c5ccccc45)cc3)[nH]c2c1,88.9%
7,Cc1oc2nc[nH]c(=O)c2c1C(=O)/C=C/c1ccc(Cl)cc1Cl,7.83% (active)
8,CC(C)(Sc1cc(C(C)(C)C)c(O)c(C(C)(C)C)c1)Sc1cc(C(C)(C)C)c(OC(=O)CCCC(=O)O)c(C(C)(C)C)c1,67.6%
9,S=c1[nH]nc2ccccn12,59.3%
10,COc1cc(-c2nn(-c3cccc(NC(=O)CCN4CCN(c5ccccc5)CC4)c3)cc2-c2ccncc2)ccc1Cl,13%
11,CCCC[N+](C)(N)CCCC,104%
12,O=C(Nc1cccc(-n2ccc3c(NC(=O)c4ccccc4)ncnc32)c1)Nc1ccc(Cl)c(C(F)(F)F)c1,-1.92% (active)
13,C[C@]12CC[C@H](O)CC1=CC[C@@H]1[C@@H]2CC[C@]2(C)C(c3cccnc3)=CC[C@@H]12,-25% (active)
14,CCN(CC)c1ccc2cc(NC(=O)OCCNC(=O)CCNC(=O)[C@H](CC(C)C)NC(=O)C(C)(C)NC(=O)C(C)(C)NC(=O)[C@H](CC(C)C)NC(=O)CCNC(=O)C(C)(C)NC(=O)[C@H](CC(C)C)NC(=O)CCNC(=O)[C@@](C)(CC)NC(=O)[C@H](C)NC(=O)CCNC(=O)C(C)(C)NC(=O)[C@H](C)NC(=O)[C@@H]3CCCN3C(=O)[C@@](C)(CC)NC(=O)[C@H](Cc3ccccc3)NC(=O)C3CCCN3C(=O)C(C)(C)NC(=O)C3CCCN3C(=O)C(C)(C)NC(C)=O)c(=O)oc2c1 (some centres not stated),-67.7% (active)
15,CC1OC(n2c3ccccc3c3c4c(c5c6ccccc6[nH]c5c32)C(=O)N(CCN[C@H]2CCC[C@@H]2N)C4=O)CC(O)C1O (some centres not stated),54.3%
16,S=C1SCC(c2ccccc2)S1 (configuration not stated),108%
17,CC(O)C(O)C(O)C(O)C(O)C(=O)NNc1ccccc1 (configuration not stated),116%
18,Nc1nc(I)c2ncn(C3OC(CO)C(O)C3O)c2n1 (configuration not stated),99.4%
19,C=CCOC(=O)C1=C(C)N(CC)C(=O)N(CC)C1c1c(Cl)n(C)c2ccccc12 (configuration not stated),96.9%

row,Compound,growth
1,CCCCCCCCCCCC[n+]1ccc2ccccc2c1,-53.4% (active)
2,CCCCC1(O)CCCCC1,99.1%
3,CC(C)(C)N1CCC1C(N)=O (configuration not stated),92.4%
4,CC(C)n1c(NCCc2ccc(O)c(O)c2)nc2c1c(=O)n(C)c(=O)n2C,99.3%
5,COc1ccc2nc3ccccc3c(NCc3ccc(Cl)cc3)c2c1,-64.5% (active)
6,COc1cc(/C=C/c2cc(/C=C/c3ccc(O)c(OC)c3)n(C(N)=O)n2)ccc1O,-25.1% (active)
7,O=C1OCC/C1=C\OCCCO/C=C1\CCOC1=O,104%
8,Cc1cc(Nc2c3ccccc3nc3ccccc23)ccc1NS(C)(=O)=O,32.2%
9,COc1ccc(NC(=O)c2ccc(C(F)(F)F)nc2Nc2ccc(Cl)cc2C)cc1Cl,4.78% (active)
10,Nc1c(C(=O)Nc2ccccc2)sc2nc3c(cc12)CCCC3,15.5%
11,CCCC(O)Cn1ncc(C(=O)OCC)c1NC(=O)NCc1cccc(C(F)(F)F)c1 (configuration not stated),71.2%
12,O=C1OCC2=C1C(c1ccc(Cl)c(Cl)c1)c1cc3c(cc1N2CCO)OCCO3 (configuration not stated),-18.9% (active)
13,FC(F)(F)c1cccc(Nc2nc(-c3ccccc3)nc3ncccc23)c1,-57.8% (active)
14,O=C1/C(=C\c2ccc(Br)o2)SC(=S)N1CCc1ccc(O)cc1,42.2%
15,CCCCCCCCCCC(C[N+](C)(C)C/C=C/c1ccccc1)C(O)c1ccccc1 (configuration not stated),-48.9% (active)
16,Cc1ccc(-n2c(-c3ccccc3)c(-c3ccccc3)c3c(SCC(=O)n4[nH]c(N)cc4=O)ncnc32)cc1,102%
17,CCc1ccc2nc(NC(=O)Cc3csc(NC(=O)c4ccco4)n3)sc2c1,74.2%
18,CN(C)CCCN1c2ccccc2CCc2ccc(Cl)cc21,80.2%
